{"source": "PubChem BioAssay (EPA / NIEHS)", "note": "The source made the active and inactive calls. The calls were made as follows: active = hit-call score of the fitted dose curve at least 0.9, where 1 is the maximum; inactive = score below 0.9.", "data": [{"assay": "CCTE_Harrill_HTTr_Apoptosis_MCF7: CCTE's 6-hour Apoptosis Assessment for the High-Throughput Transcriptomics (HTTr) Platform, in MCF-7 cells cultured in DMEM + 10% fetal bovine serum, Harrill Lab (AID 2284011)", "from_the_text": "This is a cell-based assay that evaluates apoptosis using high content imaging to evaluate activation of caspase-3/7 using the CellEvent Caspase 3/7 Green detection reagent in 384-well format.One of seven assay components measured from the CCTE_Harrill_HTTr_Apoptosis assay. This was part of a full screening experiment. This is a cell-based assay that evaluates apoptosis in MCF-7 cells cultured in DMEM + 10% fetal bovine serum. High content imaging is used to evaluate activation of caspase-3/7 using the CellEvent Caspase 3/7 Green detection reagent. Measurements are taken at 6 hours after chemical dosing in 384-well format.The assay component endpoint CCTE_Harrill_HTTr_Apoptosis_MCF7 was analyzed with bidirectional fitting relation to DMSO as the negative control and baseline of activity. Using a type of viability reporter, gain-of-signal activity can be used to evaluate activation of caspase-3/7 using the CellEvent Caspase 3/7 Green detection reagent to understand changes in apoptosis. To generalize the intended target to other relatable targets, this assay endpoint is annotated to cell cycle, where the subfamily is apoptosis.\nChemicals were tested in MCF7 cells in an eight point dilution series with a six hour exposure duration.", "values": [{"smiles": "CC(CN=Cc1ccccc1O)N=Cc1ccccc1O", "note": "(stereo not given)", "outcome": "inactive"}, {"smiles": "CC(C)NCC(O)COc1ccc(CC(N)=O)cc1", "note": "(stereo not given)", "outcome": "inactive"}, {"smiles": "CC(C=O)Cc1ccc(C(C)(C)C)cc1", "note": "(stereo not given)", "outcome": "inactive"}, {"smiles": "CCc1ccc(O)cc1", "outcome": "inactive"}, {"smiles": "C=CC(C)(O)CCC=C(C)C", "note": "(stereo not given)", "outcome": "inactive"}, {"smiles": "O=C(O)CCCCCCCCCCCC(=O)O", "outcome": "inactive"}, {"smiles": "CC(O)C1CCCCC1", "note": "(stereo not given)", "outcome": "inactive"}, {"smiles": "C=C(C)[C@@H]1CC=C(C)C(=O)C1", "outcome": "inactive"}, {"smiles": "Nc1ccccc1[N+](=O)[O-]", "outcome": "inactive"}, {"smiles": "CC(C)(C)c1ccc(C(=O)O)cc1", "outcome": "inactive"}, {"smiles": "CCc1cc(Cc2cc(CC)cc(C(C)(C)C)c2O)c(O)c(C(C)(C)C)c1", "outcome": "inactive"}, {"smiles": "C[C@@H]1CCN(C(=O)[C@H](CCCN=C(N)N)NS(=O)(=O)c2cccc3c2NC[C@H](C)C3)[C@@H](C(=O)O)C1", "outcome": "inactive"}, {"smiles": "CC(=O)C1(C)CC2=C(CCCC2(C)C)CC1C", "note": "(stereo not given)", "outcome": "inactive"}, {"smiles": "CC(=O)Nc1ccc(C(=O)CCl)cc1", "outcome": "inactive"}, {"smiles": "CC(=O)O[C@@H]1CC2CCC1(C)C2(C)C", "note": "(stereo not given in full)", "outcome": "inactive"}, {"smiles": "C=CCOC(=O)CCCCCC", "outcome": "inactive"}, {"smiles": "CCCCC1(COC(=O)CCC(=O)O)C(=O)N(c2ccccc2)N(c2ccccc2)C1=O", "outcome": "inactive"}, {"smiles": "c1ccc2[nH]cnc2c1", "outcome": "inactive"}, {"smiles": "O=CCc1ccccc1", "outcome": "inactive"}, {"smiles": "O=c1c(O)c(-c2ccc(O)cc2)oc2cc(O)cc(O)c12", "outcome": "inactive"}, {"smiles": "COc1cc([C@@H]2c3cc4c(cc3[C@@H](O[C@@H]3O[C@@H]5CO[C@@H](C)O[C@H]5[C@H](O)[C@H]3O)[C@H]3COC(=O)[C@H]23)OCO4)cc(OC)c1O", "outcome": "inactive"}, {"smiles": "Cc1ccc(N)c(S(=O)(=O)O)c1", "outcome": "inactive"}, {"smiles": "C1=CC2C3C=CC(C3)C2C1", "note": "(stereo not given)", "outcome": "inactive"}, {"smiles": "Cc1ncc([N+](=O)[O-])n1CCO", "outcome": "inactive"}, {"smiles": "CCCCCCOC(=O)CCC", "outcome": "inactive"}, {"smiles": "CN(C)CCOc1ccc(/C(=C(/CCCl)c2ccccc2)c2ccccc2)cc1", "AC50": "50 µM (active)"}, {"smiles": "C[C@H]1O[C@@H](O[C@H]2[C@@H](O)C[C@H](O[C@H]3[C@@H](O)C[C@H](O[C@H]4CC[C@@]5(C)[C@H](CC[C@@H]6[C@@H]5C[C@@H](O)[C@]5(C)[C@@H](C7=CC(=O)OC7)CC[C@]65O)C4)O[C@@H]3C)O[C@@H]2C)C[C@H](O)[C@@H]1O", "outcome": "inactive"}, {"smiles": "CC(C)(C)C1=CC(=O)C(C(C)(C)C)=CC1=O", "outcome": "inactive"}, {"smiles": "O=C(O)c1ccc(O)cc1", "outcome": "inactive"}, {"smiles": "Cc1cc(C)nc(NS(=O)(=O)c2ccc(N)cc2)n1", "outcome": "inactive"}, {"smiles": "O=P(O)(O)O", "outcome": "inactive"}, {"smiles": "CC1(C)O[C@@H]2C[C@H]3[C@@H]4CCC5=CC(=O)C=C[C@]5(C)[C@@]4(F)[C@@H](O)C[C@]3(C)[C@]2(C(=O)CO)O1", "outcome": "inactive"}, {"smiles": "OCCc1ccccc1", "outcome": "inactive"}, {"smiles": "CC1(C)O[C@@H]2[C@@H](CO[C@@]3(COS(N)(=O)=O)OC(C)(C)O[C@@H]23)O1", "outcome": "inactive"}, {"smiles": "CC(C)c1ccccc1O", "outcome": "inactive"}, {"smiles": "Clc1cc(Cl)c(-c2c(Cl)c(Cl)cc(Cl)c2Cl)cc1Cl", "outcome": "inactive"}, {"smiles": "CS(C)=O", "outcome": "inactive"}, {"smiles": "c1ccc(Oc2ccccc2)cc1", "outcome": "inactive"}, {"smiles": "CC(=O)CC(=O)Nc1ccccc1", "outcome": "inactive"}, {"smiles": "CCOC(=O)[C@@H](C)Oc1ccc(Oc2nc3ccc(Cl)cc3o2)cc1", "outcome": "inactive"}]}]}
